Laboratory results taken from ChEMBL document CHEMBL1961873, “Compounds: GSK PKIS; Assays: Nanosyn kinase panel” (2012).
Several values for one entry are separate records, joined by “and”; a condition that tells them apart may be missing. Equal values may be shown once.

Legend:
[1] = biological target: Tyrosine-protein kinase receptor UFO (Homo sapiens) (UniProt P30530); conditions: at 1 µM
[2] = biological target: Tyrosine-protein kinase Blk (Homo sapiens) (UniProt P51451); conditions: at 0.1 µM
Tyrosine-protein kinase Blk (Homo sapiens), sequence (P51451 2-505 limits assumed): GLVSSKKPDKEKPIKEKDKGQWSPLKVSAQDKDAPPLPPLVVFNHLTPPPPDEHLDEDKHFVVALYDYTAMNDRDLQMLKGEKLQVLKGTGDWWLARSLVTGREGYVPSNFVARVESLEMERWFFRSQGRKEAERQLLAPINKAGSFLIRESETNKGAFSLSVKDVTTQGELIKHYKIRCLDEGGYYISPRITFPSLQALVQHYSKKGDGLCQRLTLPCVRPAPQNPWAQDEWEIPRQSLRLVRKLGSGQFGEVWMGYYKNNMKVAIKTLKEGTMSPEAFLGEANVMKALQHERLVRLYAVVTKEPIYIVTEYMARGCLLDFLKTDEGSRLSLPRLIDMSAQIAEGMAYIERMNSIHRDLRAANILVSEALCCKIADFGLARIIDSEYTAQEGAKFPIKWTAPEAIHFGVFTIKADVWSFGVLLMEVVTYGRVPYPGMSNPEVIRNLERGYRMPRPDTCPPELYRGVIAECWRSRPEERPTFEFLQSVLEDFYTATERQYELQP

[3] = biological target: Tyrosine-protein kinase Blk (Homo sapiens) (UniProt P51451); conditions: at 1 µM
[4] = biological target: T1, Cytoplasmic tyrosine-protein kinase BMX (Homo sapiens) (UniProt P51813); conditions: at 0.1 µM
T1 sequence (whole entry): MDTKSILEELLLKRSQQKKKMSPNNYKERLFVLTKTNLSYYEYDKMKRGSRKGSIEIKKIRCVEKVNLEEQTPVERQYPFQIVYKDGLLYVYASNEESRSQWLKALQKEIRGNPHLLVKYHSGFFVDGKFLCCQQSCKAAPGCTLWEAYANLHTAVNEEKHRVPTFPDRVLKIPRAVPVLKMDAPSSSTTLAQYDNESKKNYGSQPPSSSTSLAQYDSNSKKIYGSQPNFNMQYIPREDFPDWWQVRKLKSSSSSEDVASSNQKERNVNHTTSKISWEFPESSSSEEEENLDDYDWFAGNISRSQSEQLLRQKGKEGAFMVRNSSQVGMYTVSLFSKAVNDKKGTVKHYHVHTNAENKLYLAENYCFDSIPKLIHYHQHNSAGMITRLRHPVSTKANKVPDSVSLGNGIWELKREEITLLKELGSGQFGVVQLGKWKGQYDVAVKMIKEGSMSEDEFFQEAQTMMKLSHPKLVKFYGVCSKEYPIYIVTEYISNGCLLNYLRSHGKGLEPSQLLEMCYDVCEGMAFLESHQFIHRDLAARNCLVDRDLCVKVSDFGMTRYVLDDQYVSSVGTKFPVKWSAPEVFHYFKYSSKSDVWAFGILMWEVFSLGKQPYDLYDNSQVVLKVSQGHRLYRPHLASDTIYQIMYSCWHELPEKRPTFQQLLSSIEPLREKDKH

[5] = biological target: T1, Cytoplasmic tyrosine-protein kinase BMX (Homo sapiens); conditions: at 1 µM
[6] = biological target: Protein-tyrosine kinase 6 (Homo sapiens) (UniProt Q13882); conditions: at 0.1 µM
[7] = biological target: Protein-tyrosine kinase 6 (Homo sapiens) (UniProt Q13882); conditions: at 1 µM
[8] = biological target: Tyrosine-protein kinase BTK (Homo sapiens) (UniProt Q06187); conditions: at 0.1 µM
Tyrosine-protein kinase BTK (Homo sapiens), sequence (Q06187 whole entry): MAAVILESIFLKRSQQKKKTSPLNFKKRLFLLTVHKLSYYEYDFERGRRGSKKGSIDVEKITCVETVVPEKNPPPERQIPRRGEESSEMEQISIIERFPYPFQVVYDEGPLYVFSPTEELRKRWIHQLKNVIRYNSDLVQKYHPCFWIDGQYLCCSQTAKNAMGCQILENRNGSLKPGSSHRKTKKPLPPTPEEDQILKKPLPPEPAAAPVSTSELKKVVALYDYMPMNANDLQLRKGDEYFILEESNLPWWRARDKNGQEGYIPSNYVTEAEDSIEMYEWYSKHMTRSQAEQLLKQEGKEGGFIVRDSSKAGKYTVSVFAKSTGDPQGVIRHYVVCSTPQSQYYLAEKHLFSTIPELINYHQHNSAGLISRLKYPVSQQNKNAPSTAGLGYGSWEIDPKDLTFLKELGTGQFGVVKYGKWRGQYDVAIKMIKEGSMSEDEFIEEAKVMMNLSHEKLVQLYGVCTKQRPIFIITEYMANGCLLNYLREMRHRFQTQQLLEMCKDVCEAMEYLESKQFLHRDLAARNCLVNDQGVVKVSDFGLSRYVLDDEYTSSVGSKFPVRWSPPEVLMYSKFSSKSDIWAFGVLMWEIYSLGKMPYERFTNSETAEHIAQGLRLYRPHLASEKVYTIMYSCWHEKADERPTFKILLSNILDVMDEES

[9] = biological target: Tyrosine-protein kinase BTK (Homo sapiens) (UniProt Q06187); conditions: at 1 µM
[10] = biological target: Tyrosine-protein kinase CSK (Homo sapiens) (UniProt P41240); conditions: at 0.1 µM
[11] = biological target: Tyrosine-protein kinase CSK (Homo sapiens) (UniProt P41240); conditions: at 1 µM
[12] = biological target: T2, Discoidin domain-containing receptor 2 (Homo sapiens) (UniProt Q16832); conditions: at 0.1 µM
T2 sequence (whole entry): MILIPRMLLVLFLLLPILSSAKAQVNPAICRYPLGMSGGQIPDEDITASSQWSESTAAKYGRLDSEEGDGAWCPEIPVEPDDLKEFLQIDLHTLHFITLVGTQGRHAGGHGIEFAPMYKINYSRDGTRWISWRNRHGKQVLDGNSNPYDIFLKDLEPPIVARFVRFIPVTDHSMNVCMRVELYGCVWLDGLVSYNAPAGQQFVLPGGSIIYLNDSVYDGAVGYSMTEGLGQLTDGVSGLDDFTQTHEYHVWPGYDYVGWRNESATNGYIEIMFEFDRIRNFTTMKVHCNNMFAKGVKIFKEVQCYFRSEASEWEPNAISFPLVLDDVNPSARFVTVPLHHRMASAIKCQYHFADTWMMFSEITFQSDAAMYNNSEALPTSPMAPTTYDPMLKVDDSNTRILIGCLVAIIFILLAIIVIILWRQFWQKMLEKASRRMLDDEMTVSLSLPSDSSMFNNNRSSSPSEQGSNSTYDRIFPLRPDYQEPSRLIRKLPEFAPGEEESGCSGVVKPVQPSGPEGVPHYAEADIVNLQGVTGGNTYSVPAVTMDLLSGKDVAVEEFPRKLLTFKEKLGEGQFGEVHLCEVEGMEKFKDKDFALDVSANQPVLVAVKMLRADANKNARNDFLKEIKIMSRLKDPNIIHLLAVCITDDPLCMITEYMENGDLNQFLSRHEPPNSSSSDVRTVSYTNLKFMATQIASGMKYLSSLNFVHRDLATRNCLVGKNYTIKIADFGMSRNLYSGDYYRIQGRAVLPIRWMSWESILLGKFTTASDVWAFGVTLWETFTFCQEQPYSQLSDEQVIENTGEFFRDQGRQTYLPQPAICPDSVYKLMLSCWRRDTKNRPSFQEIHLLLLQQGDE

[13] = biological target: T2, Discoidin domain-containing receptor 2 (Homo sapiens); conditions: at 1 µM
[14] = biological target: Epidermal growth factor receptor (Homo sapiens) (UniProt P00533); conditions: at 0.1 µM
Epidermal growth factor receptor (Homo sapiens), sequence (P00533 whole entry): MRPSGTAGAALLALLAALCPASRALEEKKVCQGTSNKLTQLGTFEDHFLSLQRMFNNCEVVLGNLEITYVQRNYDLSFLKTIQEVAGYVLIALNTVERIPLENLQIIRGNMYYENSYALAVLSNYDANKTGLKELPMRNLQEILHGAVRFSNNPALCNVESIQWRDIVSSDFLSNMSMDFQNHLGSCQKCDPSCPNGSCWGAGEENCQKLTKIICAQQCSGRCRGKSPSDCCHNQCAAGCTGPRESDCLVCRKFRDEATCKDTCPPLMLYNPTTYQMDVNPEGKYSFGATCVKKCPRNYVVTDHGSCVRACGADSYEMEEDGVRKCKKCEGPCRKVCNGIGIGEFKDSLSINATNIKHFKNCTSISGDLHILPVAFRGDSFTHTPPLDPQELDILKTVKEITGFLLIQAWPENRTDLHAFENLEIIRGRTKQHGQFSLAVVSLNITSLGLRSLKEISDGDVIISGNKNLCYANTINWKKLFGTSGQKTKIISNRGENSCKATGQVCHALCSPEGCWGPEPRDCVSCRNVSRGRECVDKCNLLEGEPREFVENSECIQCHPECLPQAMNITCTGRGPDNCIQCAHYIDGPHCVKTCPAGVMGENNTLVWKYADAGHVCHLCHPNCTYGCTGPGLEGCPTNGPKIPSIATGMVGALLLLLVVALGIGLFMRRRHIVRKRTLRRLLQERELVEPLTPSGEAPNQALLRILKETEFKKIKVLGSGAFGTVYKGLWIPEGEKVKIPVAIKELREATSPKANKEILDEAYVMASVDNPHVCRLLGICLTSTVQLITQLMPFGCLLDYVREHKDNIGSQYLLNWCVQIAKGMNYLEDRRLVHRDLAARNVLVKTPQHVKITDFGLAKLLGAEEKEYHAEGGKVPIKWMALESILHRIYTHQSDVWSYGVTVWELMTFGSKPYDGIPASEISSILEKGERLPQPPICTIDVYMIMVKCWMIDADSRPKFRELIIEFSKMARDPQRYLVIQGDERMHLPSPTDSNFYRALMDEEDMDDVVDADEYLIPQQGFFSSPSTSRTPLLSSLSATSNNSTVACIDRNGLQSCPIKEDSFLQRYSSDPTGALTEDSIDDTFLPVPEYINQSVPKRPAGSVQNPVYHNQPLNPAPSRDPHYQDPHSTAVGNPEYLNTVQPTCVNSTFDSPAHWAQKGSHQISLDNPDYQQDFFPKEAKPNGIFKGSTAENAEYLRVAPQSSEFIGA

[15] = biological target: Epidermal growth factor receptor (Homo sapiens) (UniProt P00533); conditions: at 1 µM
[16] = tested on: Epidermal growth factor receptor (Homo sapiens), P00533 [L858R]; conditions: at 0.1 µM
Epidermal growth factor receptor (Homo sapiens), P00533 [L858R], sequence (P00533 whole entry L858R): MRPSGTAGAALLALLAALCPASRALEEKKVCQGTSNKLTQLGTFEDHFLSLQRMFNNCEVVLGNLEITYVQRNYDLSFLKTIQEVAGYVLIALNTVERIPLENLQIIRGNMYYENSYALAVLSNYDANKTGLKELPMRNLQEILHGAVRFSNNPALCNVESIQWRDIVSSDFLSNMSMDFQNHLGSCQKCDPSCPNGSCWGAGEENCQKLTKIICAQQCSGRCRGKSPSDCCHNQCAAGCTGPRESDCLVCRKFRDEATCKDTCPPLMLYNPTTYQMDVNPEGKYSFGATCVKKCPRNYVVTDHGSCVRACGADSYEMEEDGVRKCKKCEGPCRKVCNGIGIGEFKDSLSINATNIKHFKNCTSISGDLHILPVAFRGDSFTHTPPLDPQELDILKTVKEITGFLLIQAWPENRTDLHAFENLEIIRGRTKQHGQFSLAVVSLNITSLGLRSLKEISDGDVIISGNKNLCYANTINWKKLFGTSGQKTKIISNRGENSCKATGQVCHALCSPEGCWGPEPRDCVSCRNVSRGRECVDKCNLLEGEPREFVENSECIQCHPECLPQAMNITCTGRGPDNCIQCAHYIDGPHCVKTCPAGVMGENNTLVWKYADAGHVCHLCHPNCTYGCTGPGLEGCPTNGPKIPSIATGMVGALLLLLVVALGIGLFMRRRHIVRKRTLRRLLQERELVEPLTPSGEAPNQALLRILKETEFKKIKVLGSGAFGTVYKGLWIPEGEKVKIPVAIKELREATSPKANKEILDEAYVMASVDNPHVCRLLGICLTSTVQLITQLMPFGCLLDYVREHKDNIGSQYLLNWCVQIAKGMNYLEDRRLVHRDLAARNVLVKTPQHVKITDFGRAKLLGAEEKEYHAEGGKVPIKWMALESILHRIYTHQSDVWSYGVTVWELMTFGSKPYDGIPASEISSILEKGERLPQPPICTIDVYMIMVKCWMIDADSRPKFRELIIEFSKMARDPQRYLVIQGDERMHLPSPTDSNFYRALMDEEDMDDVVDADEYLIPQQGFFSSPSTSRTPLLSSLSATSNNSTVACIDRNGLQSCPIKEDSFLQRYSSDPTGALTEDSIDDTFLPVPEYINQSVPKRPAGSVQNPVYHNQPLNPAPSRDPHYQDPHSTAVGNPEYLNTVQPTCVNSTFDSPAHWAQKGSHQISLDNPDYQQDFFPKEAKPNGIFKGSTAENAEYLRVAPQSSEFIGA

[17] = tested on: Epidermal growth factor receptor (Homo sapiens), P00533 [L858R]; conditions: at 1 µM
[18] = tested on: Epidermal growth factor receptor (Homo sapiens), P00533 [L861Q]; conditions: at 0.1 µM
[19] = tested on: Epidermal growth factor receptor (Homo sapiens), P00533 [L861Q]; conditions: at 1 µM
[20] = tested on: Epidermal growth factor receptor (Homo sapiens), P00533 [T790M]; conditions: at 0.1 µM
Epidermal growth factor receptor (Homo sapiens), P00533 [T790M], sequence (P00533 whole entry T790M): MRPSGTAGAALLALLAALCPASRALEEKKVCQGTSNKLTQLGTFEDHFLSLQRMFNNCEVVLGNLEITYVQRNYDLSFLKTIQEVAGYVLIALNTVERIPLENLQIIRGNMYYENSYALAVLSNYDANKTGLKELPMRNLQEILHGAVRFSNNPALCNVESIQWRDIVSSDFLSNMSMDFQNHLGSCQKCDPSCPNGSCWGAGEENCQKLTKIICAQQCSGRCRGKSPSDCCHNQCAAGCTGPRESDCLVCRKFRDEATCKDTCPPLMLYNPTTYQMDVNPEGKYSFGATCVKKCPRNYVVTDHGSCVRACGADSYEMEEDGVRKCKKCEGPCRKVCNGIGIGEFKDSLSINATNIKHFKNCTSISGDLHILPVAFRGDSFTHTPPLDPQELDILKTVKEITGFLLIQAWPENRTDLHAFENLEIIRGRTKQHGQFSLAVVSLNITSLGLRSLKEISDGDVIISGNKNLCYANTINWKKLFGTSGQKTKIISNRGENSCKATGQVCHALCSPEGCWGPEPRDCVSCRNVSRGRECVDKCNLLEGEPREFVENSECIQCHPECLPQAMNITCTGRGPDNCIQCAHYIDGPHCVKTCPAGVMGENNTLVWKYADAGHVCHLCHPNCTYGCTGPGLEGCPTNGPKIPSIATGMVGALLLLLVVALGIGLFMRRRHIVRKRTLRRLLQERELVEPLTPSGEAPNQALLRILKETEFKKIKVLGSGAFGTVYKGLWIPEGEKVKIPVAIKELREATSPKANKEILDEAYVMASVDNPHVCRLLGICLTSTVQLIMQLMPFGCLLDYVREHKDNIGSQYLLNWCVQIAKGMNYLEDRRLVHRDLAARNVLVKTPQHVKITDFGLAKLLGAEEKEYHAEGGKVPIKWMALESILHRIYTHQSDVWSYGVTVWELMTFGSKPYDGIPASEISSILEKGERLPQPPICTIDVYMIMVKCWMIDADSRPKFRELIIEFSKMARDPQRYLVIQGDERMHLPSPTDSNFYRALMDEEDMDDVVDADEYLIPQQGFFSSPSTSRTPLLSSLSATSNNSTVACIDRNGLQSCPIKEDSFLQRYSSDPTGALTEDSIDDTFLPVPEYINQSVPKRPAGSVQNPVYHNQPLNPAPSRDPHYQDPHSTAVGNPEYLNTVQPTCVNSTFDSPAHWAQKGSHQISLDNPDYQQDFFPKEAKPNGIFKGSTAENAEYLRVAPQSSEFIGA

SMILES | inhibition [1] | inhibition [2] | inhibition [3] | inhibition [4] | inhibition [5] | inhibition [6] | inhibition [7] | inhibition [8] | inhibition [9] | inhibition [10] | inhibition [11] | inhibition [12] | inhibition [13] | inhibition [14] | inhibition [15] | inhibition [16] | inhibition [17] | inhibition [18] | inhibition [19] | inhibition [20]
CNC(=O)c1sc(-n2cnc3cc(OC)c(OC)cc32)cc1OCc1ccccc1C(F)(F)F | -2.36% | 3.39% | 7.51% | 4.57% | 2.17% | 0.08% | 2.98% | 0.62% | 3.2% | 3.42% | 7.18% | 2.3% | 2.7% | -0.83% | 2.09% | 0.74% | -0.13% | 1.16% | 1.23% | 0.64%
Cc1ccc(-c2cc3c(NC(=O)C4CC4)ncnc3o2)cc1 | -1.05% | 3.18% | 12.7% | -1.26% | 7.57% | 4% | 8.16% | 0.73% | 1.92% | 2.33% | 2.78% | 0.26% | 1.45% | 3.75% | 8.67% | 3.53% | 2.75% | 2.3% | 4.69% | 1.98%
O=C(O[C@H]1CN[C@H](C#Cc2cc3ncnc(Nc4ccc(OCc5cccc(F)c5)c(Cl)c4)c3s2)C1)N1CCOCC1 | -9.27% | 3.99% | 1.91% | -1.21% | 3.25% | 5.25% | 9.3% | 0.42% | -0.33% | 7.67% | 7.44% | 1% | 2.47% | 77.1% | 77.1% | 40.9% | 87% | 42.8% | 75.2% | 5.1%
CN1CCN(Cc2ccc(-c3cc4ncnc(Nc5ccc(OCc6cccc(F)c6)c(Cl)c5)c4s3)o2)CC1 | -0.55% and -6.25% | 2.97% and 3.59% | 13.3% and 15.7% | 1.68% and 6.37% | 5.03% and 3.73% | 6.28% and 7.91% | 29.5% and 33.2% | -0.21% and -0.71% | 2.04% and 2.62% | 2.47% and 5.63% | 12.6% and 17.7% | 1.16% and 0.39% | 1.23% and -0.86% | – | – | – | – | – | – | –
CCS(=O)(=O)c1ccc(OC)c(Nc2ncc(-c3cccc(C(C)=O)c3)o2)c1 | -3.61% | 4.6% | 35.6% | -2.05% | 15.7% | 4.59% | 18.7% | 2.71% | 8.89% | 2.68% | 10.1% | 3.31% | 17.9% | 4.92% | 9.23% | 5.11% | 16.6% | 5.35% | 5.8% | 1.86%
OCCCNc1nccc(-c2c(-c3ccc(F)cc3)nn3cc(C(F)(F)F)ccc23)n1 | 1.31% | 1.06% | 2.83% | 5.93% | 3.3% | 1.91% | 5.03% | 0.07% | 0.45% | 4.06% | 1.58% | 3.25% | 19.3% | 0.97% | 9.16% | 5.62% | 24.6% | 2.61% | 6.62% | 0.96%
CNC(=O)c1ncccc1Nc1nc(Nc2cc3c(cc2OC)CCCN3C(=O)CN(C)C)nc2[nH]ccc12 | 53.5% | 2.8% | 7.25% | 3.62% | 4.96% | 4% | 6.37% | 0.46% | 1.22% | 2.99% | 2.18% | 2.33% | 3.8% | 1.65% | 7.76% | 4.57% | 22.4% | 4.79% | 7.78% | 13.2%
